Most compounds without a hit are left out; they make up all but 3.1% or so of the library.
VDR inhibitor: blocks the human vitamin D receptor | VDR-SRC2-3 peptide fluorescence polarization, 2 h | Potency, µM, inactives show max response, negative = inhibition, hits mostly inhibitors | 0.93% of 400,000 active | AID 504847; further: potency means the concentration at half of the fitted maximal effect; on the % scale 0 is the no-effect control and ±100 the full control effect
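Signal is fluorescence polarization, reporting how far test compounds block the interaction of VDR with the SRC2-3 coregulator peptide after a 2 h room-temperature incubation.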
TSHR antag: human thyrotropin receptor antagonism; P16473; TSHR-expressing cells, TSH-stimulated cAMP HTRF, 2 h; hits give low values; activity change, negative = inhibition, % at 11.5 µM; 0.2% of 330,000 active; AID 504810;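 active means activity change below a set negative limit, meaning inhibition stronger than a set level, cut at about -70% in these data; inconclusive means activity change between two set negative limits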; further: on the % scale 0 is the no-effect control and ±100 the full control effect
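Read-out is FRET at 665 nm (cryptate excitation 337 nm) from a cryptate-tagged anti-cAMP antibody, competed by cell cAMP against cAMP-d2. Compounds are tested on freshly harvested TSHR cells challenged with 4nM TSH (EC80) for 2 hours at 37 deg C.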
uPA generation: cell surface uPA generation inhibition; Potency, µM (doses to about 38.3 µM), inactives show at the top dose activity change, negative = inhibition, actives largely listed as inhibitors; AID 540303; cell surface uPA generation assay, qHTS; 0.31% of 330,000 active; active means well fitted inhibition curve with a large enough effect; inconclusive means small, poorly fitted or top-dose-only effect; inactive means no such curve, though single readings can be large or run the other way; tested in mouse RAW 264.7 cells; further: potency means the concentration at half of the fitted maximal effect; on the % scale 0 is the no-effect control and ±100 the full control effect; nearly all actives have a fitted effect of over 55% in size
TSG101-PTAP inh: blocks PTAP/TSG101 interaction to inhibit HIV-1 budding | Fluorescence polarization, FITC-PTAP peptide / Tsg101 binding | Q99816 | Potency, µM (highest dose often 115 µM), for inactives: at the top dose activity change, negative = inhibition, actives largely listed as inhibitors | 340,000 tested, under 10 active; active means well fitted inhibition curve with a large enough effect in the main read-out, with a control signal flat, not every such curve was filed as active; inconclusive means small, poorly fitted or top-dose-only effect, or effect the other way, or a change in a side signal; inactive means no such curve, though single readings can be large or run the other way; further: potency means the concentration at half of the fitted maximal effect; % of control where 0% means no effect
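Fluorescence polarization binding of Tsg101 binding domain (10 uM final) to FITC-labeled PTAP peptide (50 nM final) in HEPES pH 7.5 buffer with NaCl, Tween 20, EDTA, TCEP. Compounds added before peptide; binding 20 min at RT.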
PLK1 PBD block: blocks phosphopeptide binding to human PLK1 polo-box domain; P53350; 2.8% of 360,000 active; AID 720504; Plk1 PBD binding of FITC phosphopeptide, fluorescence polarization; Potency, µM, without a hit: max response, negative = inhibition, most hits filed as inhibitors; further: potency means the concentration at half of the fitted maximal effect; series mostly up to about 57 µM; on the % scale 0 is the no-effect control and ±100 the full control effect; nearly all actives have a fitted effect of over 65% in size
Target sequence (P53350 whole entry, looked up, the tested form may be a part): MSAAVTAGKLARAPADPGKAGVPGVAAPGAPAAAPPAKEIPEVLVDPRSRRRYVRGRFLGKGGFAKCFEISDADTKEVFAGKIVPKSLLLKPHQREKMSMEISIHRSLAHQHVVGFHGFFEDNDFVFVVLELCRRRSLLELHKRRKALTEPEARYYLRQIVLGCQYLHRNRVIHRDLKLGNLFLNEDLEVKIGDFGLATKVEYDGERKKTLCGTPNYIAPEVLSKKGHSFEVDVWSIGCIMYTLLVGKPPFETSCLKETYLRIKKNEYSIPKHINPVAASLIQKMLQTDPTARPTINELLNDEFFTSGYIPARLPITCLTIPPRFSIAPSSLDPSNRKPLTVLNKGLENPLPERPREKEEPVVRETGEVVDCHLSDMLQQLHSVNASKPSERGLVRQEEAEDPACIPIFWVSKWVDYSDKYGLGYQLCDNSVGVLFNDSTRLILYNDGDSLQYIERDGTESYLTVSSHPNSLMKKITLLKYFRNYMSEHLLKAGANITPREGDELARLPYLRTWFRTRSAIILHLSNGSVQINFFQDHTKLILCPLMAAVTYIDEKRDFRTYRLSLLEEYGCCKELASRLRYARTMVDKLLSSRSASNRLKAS
The depositor's hits bear a star; ? = inconclusive; . = no result shown; ! = a repeat was not active. Unless noted, the call rests on the fitted dose curve; in most records, active means well fitted curve in the direction sought with a large enough effect; inconclusive means small, poorly fitted or top-dose-only effect, or another doubt; inactive means no such curve, though single readings can be large; an effect the other way counts as inactive or inconclusive.

SMILES	VDR inhibitor	TSHR antag	uPA generation	TSG101-PTAP inh	PLK1 PBD block
C=CCSc1nc(C)c(CCC(C)C)c(=O)[nH]1	-25%	-9	7%	-1%	27µM*
O=C(c1ccc2c(c1)C(=O)N(CCCO)C2=O)c1ccc2c(c1)C(=O)N(CCCO)C2=O	3%	-8	0%	-8%	-5%
Cc1ccc(C(=O)c2cc([N+](=O)[O-])ccc2N2CC(C)OC(C)C2)cc1 (stereo not drawn)	89µM*	-5	?	0%	?
CC(=O)Nc1ccc(S(=O)(=O)NC(C)c2ccncc2)cc1 (stereo not drawn)	-18%	0	-4%	0%	1%
COc1cccc2oc(-c3ccco3)cc(=O)c12	?	11	?	-3%	21µM*
CC(=NCCc1ccccc1)C1=C(O)CSC1=O	?	0	-4%	0%	12µM*
O=C(NC(=S)Nc1ccc(N2CCOCC2)cc1)c1ccc2c(c1)OCCO2	?	-12	?	2%	8.4µM*
CC(=O)c1cccc(NC(=O)CSc2ncc3c(n2)-c2cc(Cl)ccc2N(Cc2ccccc2)S3(=O)=O)c1	1%	.	.	.	.
CCCCN1CC(COCc2ccccc2)Oc2cc(Br)ccc2S1(=O)=O (stereo not drawn)	3%	.	2%	-2%	-8%
COc1ccc(-c2csc(NC(=O)CSc3n[nH]c(N)n3)n2)cc1	-16%	-2	-2%	0%	27µM*
COc1cccc(Cn2c(=O)n(-c3cc(C)cc(C)c3)c(=O)c3oc4ccccc4c32)c1	6%	.	.	.	.
CC1(C)CN(c2ccccc2)N(C(=O)c2ccc(C#N)cc2)C1=O	4%	29	-4%	-2%	-19%
N#CC(C#N)=Cc1cc2ccccc2nc1N1CCCCC1	71µM*	-4	0%	-1%	?
CC(C)COc1ccc(C(=O)Nc2scc(-c3ccc(Br)cc3)c2C(=O)OC(C)C)cc1	0%	.	.	.	.
S=C(NCCc1ccccc1)Nc1c(Cl)cccc1Cl	-20%	-12	3%	-3%	27µM*
CCOC(=O)/C(C#N)=C\c1ccc(OC)c(OC)c1	0%	-3	-3%	0%	-16%
O=C(O)COc1cccc2c1CCC=C2CCO/N=C(\c1ccccc1)c1cccnc1	50µM*	.	.	.	.
CCOC(=O)c1c(C)[nH]c(C)c1S(=O)(=O)N1CCCC(C(=O)Nc2ccc(OC)c(OC)c2)C1 (stereo not drawn)	-4%	.	.	.	.
CC1CCN(C(=S)c2ccc(N(C)C)cc2)CC1	-4%	-1	-1%	-9%	30µM*
O=C(COC(=O)c1ccc(S(=O)(=O)N2CCCC2)cc1)Nc1ccc(N2CCOCC2)cc1	?	4	0%	-2%	9.5µM*
CCOc1ccccc1CNC(=O)CCCN1C(=O)CCn2nc(-c3cccn3C)cc21	6%	.	.	.	.
Cc1cc(F)ccc1NC(=O)C1CCC(CNS(=O)(=O)c2ccc3c(c2)CCCC(=O)N3)CC1 (stereo not drawn)	2%	.	.	.	.
CCOC(=O)c1nc2ccccc2c(=O)[nH]1	14%	-16	1%	-3%	2%
CC(=O)NCCNc1ncnc2ccc(-c3cccc(NS(C)(=O)=O)c3)cc12	45µM*	.	.	.	.
O=C(c1nc(-c2ccc(Cl)cc2)n2c1CCCCC2)N1CCN(c2ccc(F)cc2)CC1	6%	.	.	.	.
SMILES	VDR inhibitor	TSHR antag	uPA generation	TSG101-PTAP inh	PLK1 PBD block
c1cc2c(cc1-c1csc(NNC3=NCCCCC3)n1)OCCO2	?	-2	-1%	-1%	19µM*
O=C1C2CC=CCC2C(=O)N1CC1CCCO1 (stereo not drawn)	?	21	-1%	1%	24µM*
O=C(O)c1cccc(-n2sc3ccccc3c2=O)c1	7.1µM*	?	?	-3%	1.2µM*
COC(=O)c1ccc(NC(=O)C(=O)NCCc2sc3nc(-c4ccc(OC)cc4)nn3c2C)cc1	-2%	.	.	.	.
COc1cc2nc(/C=C/c3cc(OC)c(OC)c(OC)c3)sc2cc1SC	-11%	-3	-9%	-2%	6%
CCN(CC)c1ccc(N=C2C=CC(=O)C=C2NC(C)=O)cc1	71µM*	.	-7%	-1%	-16%
COc1cc2c(cc1OC)/C(=C/C(=O)c1ccc([N+](=O)[O-])c(C)c1)NCC2	?	0	6%	-1%	19µM*
CCOC(=O)c1ccc(-n2c(CCC(=O)O)ccc2-c2cccs2)cc1	?	-10	-6%	0%	19µM*
O=S(=O)(NN1CCOCC1)c1ccc(Br)s1	?	24	0%	-5%	3µM*
CCOc1ccc(OCC)c(NC(=O)C2CCN(S(=O)(=O)c3ccc4c(c3)CC(C)N4C(C)=O)CC2)c1 (stereo not drawn)	-7%	28	2%	-9%	30µM*
COc1ccc(NC(=O)c2cc(-c3cc(C)cc(F)c3)n[nH]2)cc1OC	.	.	.	.	2%
O=[N+]([O-])c1ccc(SCCc2ccncc2)cc1	?	-2	-5%	-8%	19µM*
C/C(CC(=O)NC(C)(C)C)=N\NC(=O)c1ccccc1N	-17%	20	-7%	-4%	24µM*
COC(=O)c1c(-c2ccc(OC)cc2)oc2ccc(-c3ccc(OC)nc3)cc12	-3%	11	15%	-3%	-15%
CCCN(CCC)C(=O)Cn1c(=O)n(-c2ccc(OC)cc2)c(=O)c2ccc(C(=O)NCc3ccc(C)cc3)cc21	11%	.	.	.	.
O=Cc1ccc(Sc2nnc(-c3ccccc3)o2)c([N+](=O)[O-])c1	79µM*	-5	2%	-2%	?
COc1ccc(-c2c(C)c3ccc(O)c(CN4CCOCC4)c3oc2=O)cc1OC	9%	.	.	.	.
Cc1ccccc1OCC(=O)NCC(c1ccc(Cl)cc1)N1CCOCC1 (stereo not drawn)	12%	.	.	.	.
CC(C)Oc1ccc(CNC(=O)C2CCCN(S(=O)(=O)c3ccc4c(ccn4C)c3)C2)cc1 (stereo not drawn)	1%	.	.	.	.
CCCC(=O)Nc1ccc2nn(-c3ccc(OC)cc3)nc2c1	?	2	-4%	0%	21µM*
Cc1ccc(N2OC3C(=O)NC(=O)C3C2c2ccco2)cc1 (stereo not drawn)	-9%	11	-1%	1%	-4%
COc1ccc(CCNc2ncnc3nc[nH]c23)cc1	-9%	.	.	.	.
CSc1cc(-c2ccc(Cl)cc2)c(C(=O)NC(C)C)s1	-24%	9	-8%	-7%	3µM*
COc1cc(CO)ccc1OCc1nnnn1-c1ccc(C)cc1	?	-9	-1%	-5%	17µM*
COC(=O)Cn1c(SCc2ccccc2)nc2ccccc21	-9%	-3	2%	-3%	27µM*
CCCCCn1c(CCNC(=O)c2cccc(C)c2)nc2ccccc21	-16%	.	.	.	.
N#Cc1nc(-c2ccc(Cl)cc2)oc1NCc1ccco1	-11%	-10	-5%	1%	27µM*

Screening data deposited in PubChem BioAssay by National Center for Advancing Translational Sciences (NCATS).
